Screening data from PubChem BioAssay.
The list is not random: actives were taken first. Their share in the collection is about 4.7%.
tim23-1 inh – tim23-1 yeast growth inhibition; S. cerevisiae tim23-1 growth, BacTiter-Glo luminescence, 24 h; inhibition, % at 20 µM; 330,000 compounds, 1.3% hits;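 active means growth inhibition of the mutant yeast at or above 50%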;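 further: temperature-sensitive mutant grown at 25 °C; plate controls were DMSO-treated mutant yeast for no effect and medium wells lacking yeast for full effect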
tim10-1 inh – inhibits growth of tim10-1 mutant yeast | inhibition, % at 20 µM | S. cerevisiae tim10-1 ts strain growth, BacTiter-Glo, 24 h | AID 463190 | 330,000 compounds, 2.2% hits;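 active means inhibition of at least 40%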;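 further: mutant grown at 25 °C; 0% = DMSO wells with yeast and 100% = wells holding no yeast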
ATG4B inh – ATG4B (human) cysteine protease inhibition | inhibition, % at 8.33 µM | 340,000 compounds, 0.51% hits | AID 504462 | ATG4B cleavage of LC3-PLA2, NBD-HPC fluorescence, 1 h; in the data active means inhibition above about 40%
Target sequence (Q9Y4P1 whole entry, looked up): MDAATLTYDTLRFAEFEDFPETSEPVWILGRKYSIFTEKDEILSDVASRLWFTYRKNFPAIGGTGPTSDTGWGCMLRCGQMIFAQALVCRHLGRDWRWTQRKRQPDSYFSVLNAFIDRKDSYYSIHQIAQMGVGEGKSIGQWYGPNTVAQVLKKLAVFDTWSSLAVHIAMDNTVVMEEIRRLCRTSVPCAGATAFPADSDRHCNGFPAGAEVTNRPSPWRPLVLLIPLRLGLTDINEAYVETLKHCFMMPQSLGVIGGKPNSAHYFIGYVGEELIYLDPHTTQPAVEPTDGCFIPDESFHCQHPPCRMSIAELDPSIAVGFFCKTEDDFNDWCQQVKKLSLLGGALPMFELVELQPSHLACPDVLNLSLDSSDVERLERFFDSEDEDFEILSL
PfHsp90 yeast 2 – growth inhibition of yeast expressing Plasmodium Hsp90. S. cerevisiae expressing PfHsp90, BacTiter-Glo ATP, 48 h; yeast lacking PDR1 and PDR3 efflux regulators. inhibition, % at 9.4 µM. 310,000 compounds, 0.32% hits. AID 504621;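 active means every replicate shows inhibition above about 80%, whatever the replicate mean, limit read from the data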;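 further: 0% = DMSO neutral controls and 100% = 20 µM radicicol positive controls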
SKKanGAS inh – SKKanGAS growth inhibition; S. pyogenes SKKanGAS, kanamycin growth, BacTiter-Glo, 6 h; inhibition, % at 7.5 µM; 300,000 compounds, 1.3% hits; AID 1662;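 active means mean replicate score, as percent of positive control median, at least 50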;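 further: strain carries kanamycin resistance gene driven by streptokinase promoter and grows in 40 µg/ml kanamycin; loss of luminescence reflects streptokinase promoter inhibition or plain growth inhibition; 0% = median of DMSO wells and 100% = positive control at its reference dose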
TIM10 inh – inhibits growth of TIM10 yeast strain | S. cerevisiae TIM10 strain growth, BacTiter-Glo luminescence, 24 h | 330,000 compounds, 1.4% hits | inhibition, % at 10 µM;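 active means inhibition of 40% or more at the single tested concentration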;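 further: wild-type TIM10 isogenic control strain grown at permissive 25 °C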
tim10-1 conf – tim10-1 yeast growth inhibition, confirmed; 7,400 compounds, 56% hits; S. cerevisiae tim10-1 ts strain growth, BacTiter-Glo, 24 h; shares compounds with tim10-1 inh; inhibition, % at 20 µM;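 active means inhibition of yeast growth at or above a set limit in either of two repeat tests at 20 µM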;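 further: tim10-1 mutant grown at permissive 25 °C to find synthetic lethal compounds; 0% = DMSO yeast wells and 100% = medium wells without yeast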
Starred values were filed as active, the others as inactive; / = not tested or not shown.

SMILES	tim23-1 inh	tim10-1 inh	ATG4B inh	PfHsp90 yeast 2	SKKanGAS inh	TIM10 inh	tim10-1 conf
O=C1NC(=O)N(CCc2ccc(F)cc2)C(=O)/C1=C/c1cccs1	44	52*	-6	/	11	1	-6
CCCNC(=O)c1c(N)n(CC2CCCO2)c2nc3ccccc3nc12 (centres undefined)	31	45*	-29	/	5	26	14
COc1cccc(C2CCN(CC(=O)Nc3cc(Cl)ccc3OC)CC2O)c1 (centres undefined)	25	41*	-22	-37	19	2	4
Cc1ccc2nc(C)n(-c3ccc(F)cc3)c(=O)c2c1	21	11	14	-8	-15	-6	/
COC(=O)CN1C(=O)CN=C(c2ccccc2Cl)c2cc(Br)ccc21	-14	-4	-7	/	3	-17	/
CCC(C)N1C(=O)NC(=O)C2(Cc3c(ccc4ccccc34)N(C)C2)C1=O (centres undefined)	31	45*	-16	1	13	23	31*
COC(=O)C1=C(c2ccc(F)cc2OCc2ccccc2)C[C@@H]2CC[C@H]1N2C(=O)NCc1ccc(N(C)C)cc1	30	24	1	-6	/	24	/
Cn1c(O)c(C(=NCCN2CCCCC2)c2ccccc2Cl)c(=O)n(C)c1=O	-8	15	-6	/	6	-16	/
CCOC(=O)[C@]1(C#N)[C@@H]2C=CC(C(N)=O)=CN2[C@@H](C(N)=O)[C@@H]1c1ccc(F)cc1	10	6	48*	3	12	15	/
CN(C)c1ccc(/C=C2\C(=O)NC(=O)N(CCc3ccc(F)cc3)C2=O)cc1	24	16	5	-5	2	16	/
O=[N+]([O-])c1ccccc1-c1cc(-c2ccccc2)cc(-c2ccccc2)[n+]1Cc1ccccc1Cl	11	30	13	/	18	17	/
C[C@@H]1CC[C@H]2[C@@H](C)C(=O)O[C@@H]3O[C@@]4(C)CC[C@@H]1[C@]32OO4	23	23	-7	17	1	13	/
COc1ccc2c(c1)CC1(CN2C)C(=O)NC(=O)N(CCc2ccccc2)C1=O (centres undefined)	22	3	-15	-11	2	-11	/
CC(C)(C)c1cc([N+](=O)[O-])cc(C(C)(C)C)c1O	43	49*	-7	/	3	25	44*
Cn1c(O)c(C(c2ccncc2)c2c(O)n(C)c(=S)n(C)c2=O)c(=O)n(C)c1=S	11	42*	5	/	-2	-17	14
C=Cc1ccc(Cn2c(C(=O)O)c(C=O)c3ccccc32)cc1	8	4	9	-17	32	1	/
CC(C)[C@@]1(NC(=O)[C@@H]2C[C@@H]3c4cccc5[nH]cc(c45)C[C@H]3N(C)C2)O[C@@]2(O)[C@@H]3CCCN3C(=O)[C@H](Cc3ccccc3)N2C1=O	-1	-6	-19	-7	11	7	/
CCCCn1c(N)c(C(=O)NCc2cccs2)c2nc3ccccc3nc21	36	41*	-5	25	38	25	24
CCCCCCn1c(O)c(C=NCCCn2ccnc2)c(=O)[nH]c1=O	11	12	14	-10	3	-9	/
CCCCC1(CCCC)C(=O)NC(=Nc2cccc(C)c2)NC1=O	30	40*	-10	18	2	10	26
Oc1c(Cl)c(Cl)c(Cl)c(Cl)c1Cl	39	47*	16	23	-1	39	31*
O=C(c1ccc2c(c1)OCO2)C1CCCN(CC2CCCCC2)C1 (centres undefined)	3	-54	-1	-5	17	-5	/
OC1C2CN3CN(C2)CC1(c1ccccc1)C3 (centres undefined)	/	/	3	13	6	/	/
COc1ccc(-n2c(CNCCc3ccc(C)cc3)nc3ccccc3c2=O)cc1	34	18	-10	2	5	12	/
Cc1sc2ncnc(N3CCC(C(=O)Nc4ccc(C#N)c(Cl)c4)CC3)c2c1C	4	-1	-6	-15	57*	10	/
